# Measurements taken from PubChem BioAssay (EPA / NIEHS).
# Calls of active or inactive are those of the source. The calls were made as follows: active = hit-call score of the fitted dose curve at least 0.9, where 1 is the maximum; inactive = score below 0.9.
# Assay: ATG_MRE_CIS: Attagene CIS-FACTORIAL HepG2 Assay for human Metal Responsive Element (MRE) (AID 2282954)
# Details: HepG2 MRE cis-reporter transcription, Attagene multiplex; actives raise or lower the signal
# Protocol: ATG_CIS is a cell-based, multiplexed-readout assay that uses HepG2, a human liver cell line, with measurements taken at 24 hours after chemical dosing in a 24-well plate.ATG_MRE_CIS is one of 52 assay component(s) measured or calculated from the ATG_CIS assay. It is designed to make measurements of mRNA induction, a form of inducible reporter, as detected with fluorescence intensity signals by Reverse transcription polymerase chain reaction (RT-PCR) and Capillary electrophoresis technology.Data from the assay component ATG_MRE_CIS was analyzed into 1 assay endpoint. This assay endpoint, ATG_MRE_CIS, was analyzed with bidirectional fitting relative to DMSO as the negative control and baseline of activity. Using a type of inducible reporter, measures of mRNA for gain or loss-of-signal activity can be used to understand the reporter gene at the transcription factor-level as they relate to the gene MTF1. Furthermore, this assay endpoint can be referred to as a primary readout, because this assay has produced multiple assay endpoints where this one serves a reporter gene function. To generalize the intended target to other relatable targets, this assay endpoint is annotated to the dna binding intended target family, where the subfamily is zinc finger.
# Human liver HepG2 cells are transiently transfected with multiple reporter transcription units (MRTUs) in 6-well plates using FuGene 6 reagent (Roche; 3 ml FuGene/1 mg DNA). The MRTU constructs are regulated by a cis-regulating element (promoter). […] A major difference between the CIS and TRANS system is that in CIS activities of endogenous TFs are measured, whereas the TRANS assay evaluates changes in activities of exogenous, chimeric NR-Gal4 proteins. […] At the end of 24 hour incubation, total RNA was isolated using TriZol reagent (Invitrogen). The isolated RNA is then reverse-transcribed using oligo(dT) primer and Mo-MLV reverse transcriptase (Invitrogen) with DNAse I (Ambion) treatment for 30 min. The one-tenth of the produced cDNA was amplified by PCR using Taq DNA polymerase (Invitrogen) and two reporter sequence-specific primers. The PCR products were fluorescently labeled by primer extension with 6-arboxyfluorescein (6-FAM) 5'-labeled reporter sequence-specific primer (2 min at 95 C, 20 s at 68 C and 10 min at 72 C) and these products were digested with 5U of HpaI (New England Biolabs) for 2h at 37 C. The fragments were purified using Qiaquick PCR columns (Qiagen), analyzed on an ABI 3130xL genetic analyzer (Applied Biosystems) with peak positions identified by using a set of X-rhodamine (ROX)-labeled MapMarker1000 molecular weight standards (BioVentures). The raw capillary electrophoresis data was processed using Attagraph software (Attagene).
SMILES,outcome,AC50
CC(C)C(C)(N)C#N (stereo not given),inactive,–
NC(=O)CCl,inactive,–
CN(C)c1ccc(N=O)cc1,inactive,–
O=C1C=CC(=O)c2ccccc21,inactive,–
CC(C)O.CC(C)O.OCCN(CCO)CCO.OCCN(CCO)CCO.[Ti],inactive,–
CCCCCCCCCCCCN(C)C,inactive,–
CC(C)(C)c1ccccc1O,–,149 µM (active)
CCCCCCCCCCCCCCC(Br)C(=O)O (stereo not given),–,161 µM (active)
Cc1cc(-c2cc(C)c(N)c(C)c2)cc(C)c1N,inactive,–
C=C(C)C(=O)OCC(CC)CCCC (stereo not given),inactive,–
CCCCCCCCBr,inactive,–
O=[N+]([O-])c1cc([As](=O)(O)O)ccc1O,inactive,–
CCCCCCCCCCCCCl,inactive,–
O=C(NC(=O)c1c(F)cccc1F)Nc1cc(Cl)c(F)c(Cl)c1F,inactive,–
ClCc1ccccc1Cl,inactive,–
OCCCCO,inactive,–
BrCCCCBr,inactive,–
CNC(=O)N(C)c1nc2ccccc2s1,inactive,–
CCOP(=S)(OCC)Oc1ccc(Cl)cc1Cl,inactive,–
O=S1(=O)OC(c2cc(Br)c(O)c(Br)c2)(c2cc(Br)c(O)c(Br)c2)c2ccccc21,inactive,–

SMILES,outcome,AC50
C=CCCl,inactive,–
O=C(O)COc1cc(Cl)c(Cl)cc1Cl,inactive,–
OC[P+](CO)(CO)CO,inactive,–
COc1ccc([N+](=O)[O-])cc1O,inactive,–
C=CCOC(N)=O,inactive,–
CC(c1ccc(O)cc1)c1ccc(O)cc1,–,100 µM (active)
O=c1nc(O)n(Cl)c(=O)n1Cl,inactive,–
N#CCCC(Br)(C#N)CBr (stereo not given),–,49.5 µM (active)
Cc1cccc(OP(=O)(Oc2cccc(C)c2)Oc2cccc(C)c2)c1,inactive,–
Cl[C@H]1OCCO[C@@H]1Cl,inactive,–
OC(Cc1ccccc1Cl)(Cn1[nH]cnc1=S)C1(Cl)CC1 (stereo not given),–,77.6 µM (active)
C[As+](C)(C)CC(=O)[O-],inactive,–
O=C(Cl)OCCOCCOC(=O)Cl,inactive,–
CC(C)[C@@H](Nc1ccc(C(F)(F)F)cc1Cl)C(=O)OC(C#N)c1cccc(Oc2ccccc2)c1 (stereo not given in full),inactive,–
CCOP(=S)(OCC)O/N=C(\C#N)c1ccccc1,inactive,–
O=[N+]([O-])c1ccc(Nc2ccccc2)cc1,–,80.4 µM (active)
N#Cc1cccnc1,inactive,–
[F][Sn]([c]1ccccc1)([c]1ccccc1)[c]1ccccc1,–,0.339 µM (active)
O=S(=O)(c1ccc(Cl)cc1)c1cc(Cl)c(Cl)cc1Cl,inactive,–
CCCCN(CCCC)C(=S)S,–,112 µM (active)
